Assay outcomes deposited in PubChem BioAssay by several laboratories.
Rows were chosen to be rich in hits. Some 0.83% of all compounds tested hit in one or more screens of this group.
SRC3 inh = human NCOA3 inhibition | Q9Y6Q9 | HEK293 GAL4-SRC3 luciferase reporter, luminescence | inhibition, % at 3.6 µM | 360,000 compounds, 0.17% hits | AID 588352;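 active = inhibition above a per-campaign cutoff, the mean of all compounds plus 3 SD, cut at about 60% in these data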;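 note: 0% = DMSO-treated cells and 100% = gossypol-treated cells at 36 µM; higher means less SRC3-driven luciferase light from the GAL4 reporter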
Gli-Sufu antag = antagonists of Gli-Sufu signaling. inhibition, % at 5 µM. AID 588413. Sufu-KO-LIGHT fibroblasts, Gli luciferase reporter luminescence. 340,000 compounds, 0.74% hits;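 active = inhibition above about 55%, limit read from the data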;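 note: 0% = DMSO-treated cells and 100% = wells with medium but no cells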
SRC2 inh = inhibits human steroid receptor coactivator 2 | Q15596 | HEK293 GAL4-SRC2 luciferase reporter, luminescence | inhibition, % at 9 µM | 370,000 compounds, 0.17% hits;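 active = inhibition above the mean inhibition of all tested compounds plus 3 SD, set per campaign, cut at about 52% in these data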;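 note: 0% = DMSO treated cells and 100% = cells given Gossypol at 36 µM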
SRC1 inh = inhibits human SRC1 coactivator; AID 588354; inhibition, % at 3.6 µM; HEK293 GAL4-SRC1 luciferase reporter, luminescence; Q15788; 360,000 compounds, 0.12% hits;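 active = inhibition above the campaign mean plus 3 SD, with each screening campaign given its own cutoff, cut at about 60% in these data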;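 note: 0% = DMSO treated cells and 100% = gossypol at 36 µM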
NR5A2 inv ag = NR5A2 inverse agonism in reporter assay; inhibition, % at 3.6 µM; HEK293T StAR-luciferase reporter, LRH-1 transfected, 24 h; O00482; 360,000 compounds, 0.13% hits;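 active = inhibition above the mean inhibition of all tested compounds plus 3 SD, cut at about 73% in these data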;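 note: 0% = DMSO wells and 100% = reporter-only cells lacking LRH-1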
Target sequence (O00482 whole entry, looked up): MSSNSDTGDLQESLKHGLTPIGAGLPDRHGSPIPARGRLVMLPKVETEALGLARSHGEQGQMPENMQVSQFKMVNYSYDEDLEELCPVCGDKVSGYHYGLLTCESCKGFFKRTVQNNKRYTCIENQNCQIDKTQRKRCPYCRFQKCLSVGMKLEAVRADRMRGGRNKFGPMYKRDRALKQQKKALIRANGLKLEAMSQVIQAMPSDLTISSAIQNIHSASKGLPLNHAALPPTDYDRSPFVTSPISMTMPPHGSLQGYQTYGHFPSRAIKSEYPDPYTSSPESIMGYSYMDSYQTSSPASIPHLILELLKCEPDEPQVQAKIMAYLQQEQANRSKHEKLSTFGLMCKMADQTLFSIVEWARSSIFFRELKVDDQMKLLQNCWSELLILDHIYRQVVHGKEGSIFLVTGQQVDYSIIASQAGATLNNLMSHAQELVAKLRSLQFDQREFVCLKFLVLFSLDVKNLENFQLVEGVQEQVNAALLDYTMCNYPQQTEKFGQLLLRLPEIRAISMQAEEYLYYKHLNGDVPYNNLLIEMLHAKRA
The depositor's hits bear a star; nt = no result shown.

SMILES | SRC3 inh | Gli-Sufu antag | SRC2 inh | SRC1 inh | NR5A2 inv ag
CN1C(=CC=C2C=C(I)C(=O)C(I)=C2)C(C)(C)c2ccccc21 | 6 | 41 | 13 | 10 | -38
S=C(NCCCc1cnc[nH]1)NCCCN(Cc1ccc(Cl)cc1)c1ccc(Br)cn1 | 61 | nt | 45 | 6 | 94*
Cc1cccc[n+]1CCCCCCCCCC[n+]1ccccc1C | 26 | 19 | 7 | 9 | 17
COc1cccc(-c2nnc3n2N=C(C(C)(C)C)CS3)c1 | 66* | -10 | 73* | 67* | 46
O=c1c2ccccc2sc2ccc(C#CC3(O)CCCCC3)cc12 | 93* | 83* | 85* | 93* | 91*
CCCCCCCCN1CN2Cc3cc(F)ccc3C2CS1(=O)=O (stereo not drawn) | nt | nt | 12 | nt | nt
CN(C)c1ccc(C=C2C=C(c3ccccc3)OC2=O)cc1 | -14 | nt | 9 | -18 | -35
Clc1ccc(SCCOCCN2CCOCC2)cc1 | 13 | 1 | -21 | 1 | 11
CC1=C(C(=O)NC2CCCc3c2cnn3-c2cccc(C)c2C)OCCO1 (stereo not drawn) | 9 | 57* | 24 | 15 | 25
CC1(C)CC(N2CCOCC2)=CC(=[N+]2CCOCC2)C1 | 5 | -7 | 13 | 0 | -8
Cc1oc(-c2ccc3c(c2)OCCO3)cc1C(=O)O | 29 | 34 | 74* | 18 | 14
COc1ccc(C2CC(C(F)(F)F)n3nc(C(=O)O)c(Cl)c3N2)cc1OC (stereo not drawn) | 13 | 2 | 1 | 2 | -19
CC1CCN(c2ccc(NC(=S)NC(=O)c3ccc(-c4cccc([N+](=O)[O-])c4)o3)cc2)CC1 | 9 | 14 | -5 | 3 | -2
Cc1nn(-c2nc3ccccc3[nH]2)c(=O)c2ccccc12 | 80* | 79* | 85* | 74* | 73*
O=C(N/N=C(\c1ccccc1)c1ccccn1)c1cccc([N+](=O)[O-])c1 | 16 | 91* | nt | 7 | 17
COCCCNC(=O)c1ccc2c(c1)NC(=O)C(C)(C)O2 | nt | nt | 5 | nt | nt
C/C(=N\NC(=O)C(=O)Nc1ccc(C)cc1)c1ccncc1 | 9 | 4 | -2 | 2 | -4
CC[n+]1ccc(/C=C2\Sc3ccccc3N2CCCS(=O)(=O)[O-])c2ccccc21 | 6 | -2 | -1 | -79 | -4
CCc1ccc(-c2nc(CN3CCC(C(=O)NCc4ccc(F)cc4)CC3)c(C)o2)cc1 | -6 | 93* | -10 | 2 | -5
O=C(Nc1nc(-c2ccccn2)cs1)c1ccco1 | 5 | -7 | -9 | -20 | -12
O=[N+]([O-])c1ccc(NC(c2ccccc2)c2ccc3cccnc3c2O)cc1 (stereo not drawn) | 87* | 70* | 20 | 73* | 38
Brc1ccc2ncnc(NCc3ccccc3)c2c1 | 64* | 43 | 55* | 67* | 41
c1ccc(Cn2ccc3ccc(-c4ccc5ccn(Cc6cccc(Oc7ccccc7)c6)c5c4)cc32)cc1 | nt | nt | 9 | nt | nt
CCCCCCCCCCCCCCCC[N+](C)(C)CCl | 0 | 58* | 1 | 3 | -16
O=C(Nc1ccccc1Oc1ccccc1)c1cc([N+](=O)[O-])ccc1Cl | 57 | 0 | 55* | 38 | 26
SMILES | SRC3 inh | Gli-Sufu antag | SRC2 inh | SRC1 inh | NR5A2 inv ag
N#Cc1c(NC(=O)CSc2ncn[nH]2)sc2c1CCCC2 | 26 | 22 | 75* | 23 | 39
Nc1ccc(N(CCO)CCO)cc1 | 4 | -11 | -16 | 3 | -2
O=S1(=O)c2ccc(Br)cc2OC[C@@H](Cc2ccccc2)N1Cc1cn(CC2CCCCC2)nn1 | nt | nt | -51 | nt | nt
COC1=CC(=O)c2c(ccc3ncnc(N)c23)C1=O | 69* | 56* | 62* | 60 | 72
O=S1(=O)c2c(NCc3ccco3)cccc2Oc2ccccc2CN1Cc1cn(Cc2ccc(F)cc2)nn1 | nt | nt | 0 | nt | nt
COc1cc(C(=O)N/N=C/c2ccc(OC(=O)c3ccccc3Cl)c(OC)c2)ccc1O | 12 | 2 | nt | -8 | -13
CC(C)N1CCCCC(NC(=O)c2ccc(-c3ccccc3)cc2)C1=O (stereo not drawn) | nt | nt | -24 | nt | nt
N#Cc1c(N)n(C2OC(CO)C(O)C2O)c2ncnc(N)c12 (stereo not drawn) | 85* | -113 | 55* | 83* | 95*
N#Cc1cc2c(nc1SCC(=O)N1CCOCC1)CCCCC2 | 65* | 30 | 23 | 57 | 59
CC(C)(C)c1ccc(S(=O)(=O)N2CCCC2C(=O)N2CCN(c3ccccc3)CC2)cc1 (stereo not drawn) | nt | nt | -2 | nt | nt
COC(=O)c1cc2c(n1S(=O)(=O)c1ccc(C)cc1)C(=O)C(=O)c1[nH]cc(C(=O)OCc3ccccc3)c1-2 | 88* | 87* | nt | 87* | -2
CCN(CC)c1ccc(/C=N/NC(=O)c2cccc(S(=O)(=O)Nc3ccccc3OC)c2)c(O)c1 | 81* | 84* | 32 | 73* | 33
CC(C)(C)c1ccc(C(=O)O/N=C(\N)c2ccccc2)cc1 | 82* | 89* | 80* | 82* | 69
COc1ccc(/C=C/S(=O)(=O)NCCc2ccccc2)c(CNC(=O)OC(C)(C)C)c1 | nt | nt | 14 | nt | nt
Cc1ccc(-n2c(Cc3cccs3)nnc2SCC(=O)Nc2cccc3ccccc23)cc1 | nt | nt | 8 | nt | nt
O=C(N/N=C/c1sc(N2CCOCC2)nc1-c1ccccc1)c1cccc(S(=O)(=O)N2CCCC2)c1 | 76* | -4 | 20 | 65* | 86*
Cc1nnsc1C(=O)N/N=C/c1ccccc1 | 9 | -7 | -7 | 15 | -18
COC(=O)[C@]12C[C@H](CC(=O)NCCCN3CCCC3=O)C(=O)N(CCc3ccc(OC)c(OC)c3)C1=C[C@H](C1CCCC1)O[C@@H]2C | nt | nt | 0 | nt | nt
COc1ccc(/C=C2/SC(=S)N(CCCC(=O)Nc3ccc(O)cc3)C2=O)cc1 | 15 | 57* | 31 | 21 | 32
c1cnc2c(c1)ccc1cccnc12 | 46 | 76* | 10 | -8 | 58
CC(C)(C)c1ccc(-c2nnc(SCC(=O)Nc3ccc(Oc4ccccc4)cc3)n2Cc2ccco2)cc1 | nt | nt | -4 | nt | nt
CN(C)S(=O)(=O)c1cccc(C(=O)N/N=C\c2ccnc3ccccc23)c1 | nt | nt | -5 | nt | nt
Brc1ccc2[nH]c3c(N4CCc5ccccc5C4)ncnc3c2c1 | nt | 72* | nt | nt | nt
C=CCNC(=S)N/N=C(\C)c1ccccn1 | 23 | 84* | 14 | -41 | 101*
Cc1nc2c(-c3ccccc3)cnn2c(N)c1-c1ccccc1 | 67* | 56* | 53* | 72* | 60
CC(COc1ccc(CC#N)cc1)CN1CCC(C(O)(c2ccccc2)c2ccccc2)CC1 (stereo not drawn) | nt | nt | 27 | nt | nt
CC1Sc2ccc(S(=O)(=O)N3CCC(C(=O)Nc4ccc(Cl)cc4)CC3)cc2NC1=O (stereo not drawn) | 18 | 69* | 23 | 3 | 22
O=C(c1ccccc1)c1nn(-c2ccccc2)c(=O)cc1C(F)(F)F | 12 | 3 | -15 | -12 | 2
